Out of some 52,000 compounds screened, about 4,300 (8.3%) were called active. This is one part of a sample in which actives are shown more often than they occur. Cut-off read from the data, not from the text of the source: active = survival mostly below about 52% (no sharp cut-off); inactive = mostly above about 56%.

This experiment has as its system DeltatarO mutant. Nature of the experiment: growth inhibition of S. aureus wild type versus tarO mutant, primary screen, teichoic acid synthesis inhibitors, RN4220, OD600 (AID 463173). Conditions: OD600, 18 h, active compounds read low, screened at 18.75 µg/mL (by protocol).
`CC(C)Oc1ccc(C(=O)N2CC(=O)Nc3ccc(F)cc3C2c2ccc(F)cc2)cc1` (centres undefined): the survival is 53% (inactive). In the case of `CCc1cc(C(=O)N2CCN(c3ccccc3)CC2)no1`, the survival is 48% (inactive). To `CCOc1cc(CNc2ccc(C(=O)O)cc2)ccc1OCc1ccccc1` belongs 47% (active); to `Cc1ccc(-c2nc3sc(CCNS(=O)(=O)c4cc(F)ccc4F)c(C)n3n2)cc1`, -2% (active); to `O=C(Nc1ccc(Cl)c(Cl)c1)N1CCC(c2ccccc2)C1` (centres undefined), 81% (inactive). Turning to `COc1ccccc1CNS(=O)(=O)c1ccc(-c2cc(C(F)(F)F)on2)s1`, the survival is 102% (inactive).

Turning to `CCOC(=O)C1CCCN(C(=O)c2nn(-c3ccc(C)cc3)c(=O)c3c2c2ccccc2n3C)C1` (centres undefined), the survival was 90% (inactive).

For `Cc1oc2ncnc(N3CCOCC3)c2c1C(=O)Nc1ccc(Br)cc1F`, the survival is 135% (inactive). For the compound `CCOc1ccc(-c2ncccc2O)cc1`, the survival is 105% (inactive). To `O=c1c2ccccc2nc(-c2ccc(Cl)cc2)n1CCCCOc1ccc(F)cc1` belongs 45% (active). In the case of `COC(=O)C1CCN(S(=O)(=O)c2cc3c4c(c2)CC(=O)N4CCC3)CC1`, the survival is 37% (active).

Regarding `CCOC(=O)Cn1c(=O)c2c(nc3n2CCN3c2ccc(CC)cc2)n(C)c1=O`, the survival is 79% (inactive). With `Cc1cc(F)ccc1NC1(c2ccccc2)C(=O)c2ccccc2C1=O`, the survival is 79% (inactive).

Regarding `Cc1cccc(OCC(=O)NCCc2nc3ccccc3[nH]2)c1C`, the survival was 79% (inactive). For the compound `COc1cccc(CNC(=O)Cn2c(=O)c3cccn3c3ccc(F)cc32)c1OC`, the survival was 103% (inactive).

For the compound `COC(=O)c1cc(-c2cocc2C=C(C#N)C#N)ccc1Cl`, the survival is 84% (inactive). To `COc1ccc(CNC(=O)C2CCN(S(=O)(=O)c3cccc(-c4noc(C)n4)c3)CC2)cc1` belongs 92% (inactive); to `Cc1ccccc1C(=O)Nc1sc2c(c1C(=O)N1CCC(C)CC1)CCC(C)C2` (centres undefined), -3% (active); to `COc1ccc(-c2cc(C(F)(F)F)nc(SCC(=O)N3CCCCC3)n2)cc1OC`, 71% (inactive). In the case of `CCc1cccc(-n2c(=O)c3cccnc3n2CC(=O)Nc2ccc(OC)c(Cl)c2)c1`, the survival was 104% (inactive). Turning to `CCC(=O)N1CCc2cc(Br)cc(S(=O)(=O)CCC(=O)NCCc3ccccc3)c21`, the survival is 91% (inactive). Take `COc1ccc(C(=O)CN2CCC(N3CCCCC3)CC2)cc1`: the survival is 92% (inactive). Take `COc1ccccc1CNC(=O)C1CCN(c2nnc(C)c3c(C)n(-c4ccccc4)nc23)CC1`: the survival is 104% (inactive). `CC(=O)N/C(N)=N\c1nc(C)c2ccc(C)cc2n1`: the survival was 73% (inactive). As for `CC(=O)N1CCCc2cc(S(=O)(=O)NCc3cccc(C)c3)ccc21`, the survival was 78% (inactive).

As to `CCC(c1nnnn1Cc1ccccc1)N1CCN(c2cccc(Cl)c2)CC1` (centres undefined), the survival is 89% (inactive). To `Cc1c(Cl)cccc1NS(=O)(=O)c1ccc(NS(=O)(=O)c2ccc3c(c2)OCCO3)cc1` belongs 13% (active). In the case of `CN(C)C(=O)c1ccc(S(=O)(=O)NCc2ccc(Cl)cc2)s1`, the survival was 119% (inactive). Regarding `Cn1c(=O)n(Cc2ccccc2Cl)c(=O)c2c1nc1n2CCN1c1ccccc1`, the survival is 73% (inactive). As to `Cc1cccc(-c2nc3c4ccccc4nc(NCc4ccc(F)cc4)n3n2)c1`, the survival was 84% (inactive). As for `CN(C)CCNC(=O)CCCn1c(=O)c2cccn2c2ccccc21`, the survival was 64% (inactive). With `Cc1nc2nc(C(F)(F)F)[nH]c2cc1Br`, the survival is 4% (active).

For `CCOC(=O)c1ccc(NC(=O)C2CCN(S(=O)(=O)Cc3ccccc3)CC2)cc1`, the survival was 66% (inactive). The value for `COc1ccc(Cn2ccc3nc(C)c(C(=O)N4CCN(c5ccccc5OC)CC4)cc3c2=O)cc1` was 102% (inactive); that for `COc1ccc2c(c1)c1c(c(=O)n(-c3ccc(OC)c(OC)c3)c(=O)n1Cc1ccc(C)cc1)n2C` was 73% (inactive). As for `Cc1ccc(NC(=O)CSc2nncn3c2cc2sccc23)cc1F`, the survival is 61% (inactive). Turning to `Cn1cnc(S(=O)(=O)N2CCC(C(=O)Nc3ccc(F)cc3F)CC2)c1`, the survival is 91% (inactive). Regarding `CCCC(=O)N1CCCC(c2nc(-c3ccc(C(C)C)cc3)no2)C1` (centres undefined), the survival was 103% (inactive).

Consider `COc1ccccc1NC(=O)c1c(NCc2ccc(OC)c(OC)c2OC)sc2c1CCCC2`, for which the survival is 93% (inactive). Turning to `CCCCCSc1nc2sc3c(c2c(=O)n1-c1ccccc1)CCN(C(C)=O)C3`, the survival is 77% (inactive).

In the case of `Cc1cc(C)cc(Nc2cc(C)nc3nc(-c4ccco4)nn23)c1`, the survival was 94% (inactive). As for `CCOc1ccc(N(CC)C(=O)c2nn(-c3ccc(OC)cc3)c(=O)c3c2c2ccccc2n3C)cc1`, the survival was 82% (inactive). Turning to `Cc1ccc(Cn2c(=N)n(CC(=O)c3ccccc3)c3ccccc32)cc1`, the survival was 65% (inactive). To `c1ccc(CNc2nnnn2-c2ccccc2)cc1` belongs 93% (inactive).

On to `CCOC(=O)Cn1c(=O)n(CC2CCCO2)c2nc(-c3ccc(OCC)cc3)nc(C(N)=O)c21` (centres undefined), for which the survival is -2% (active). On to `CCOC(=O)c1c(NC(=O)c2ccc(OCC)c(Br)c2)sc2c1CCCC2`, for which the survival was 74% (inactive). For `O=C(CN1C(=O)COc2ccc(S(=O)(=O)N3CCCCC3)cc21)NCCc1ccc(Cl)cc1`, the survival was 73% (inactive). In the case of `O=c1cc(CSc2nnc(COc3ccccc3)o2)c2ccccc2[nH]1`, the survival is 107% (inactive). The value for `Cc1ccccc1CCNC(=O)c1cc2cc(S(=O)(=O)N3CCCCC3)ccc2n1C` was 20% (active); that for `CCN(C(=O)CSc1nc2ccccc2n1Cc1ccc(F)cc1Cl)c1ccccc1` was 77% (inactive).

In the case of `CCOC(=O)c1c(-c2ccccc2)oc2ccc(NS(=O)(=O)c3ccccc3)cc12`, the survival was 35% (active). For the compound `COC(=O)c1ccccc1NC(=O)CN1C(=O)COc2ccccc21`, the survival is 69% (inactive).

As to `COC(=O)c1c(NC(=O)c2cccc(OC)c2)sc2c1CCC(C(C)(C)C)C2` (centres undefined), the survival is 43% (active). The value for `COC(=O)C1=C(C)NC2=C(C(=O)c3ccccc32)C1c1cc2c(cc1Cl)OCO2` (centres undefined) was 82% (inactive). To `N#CC(C#N)=C(C(C#N)=C1Nc2ccccc2N1)c1ccccc1F` belongs 59% (inactive); to `Cc1cccc(N2CCN(C(=O)Cn3c(-c4cccs4)cc4ccccc43)CC2)c1C`, 78% (inactive). As to `O=C1OC(C(=O)Nc2cccc(Br)c2)Cc2ccccc21` (centres undefined), the survival was 54% (inactive). For the compound `Cc1ccc(NC(=O)Cn2nc(Cc3ccncc3)c3ccccc3c2=O)c(Cl)c1`, the survival is 66% (inactive).

In the case of `Cc1c(C(=O)N2CCCC2)oc2c1-c1nn(CC(=O)NCc3cccc(Br)c3)cc1CC2`, the survival is 75% (inactive). The value for `Cc1ccc(-n2ncc3c(Nc4ccc(Oc5ccccc5)cc4)ncnc32)cc1` was 68% (inactive); that for `Cc1cccc(C(=O)NC2(C(F)(F)F)N=C(c3ccccc3)N(C3CCCCC3)C2=O)c1` (centres undefined) was 68% (inactive). Regarding `CCC(C)NC(=O)c1ccc2c(c1)N(Cc1ccccc1F)C(=O)c1ccccc1S2=O` (centres undefined), the survival was 64% (inactive). Turning to `COc1ccccc1C(=O)CC1(O)C(=O)N(CC(N)=O)c2ccccc21` (centres undefined), the survival was 61% (inactive). Consider `O=C1CCSC2(C(=O)N(Cc3ccc(F)cc3)c3ccccc32)N1c1ccc(F)c(F)c1` (centres undefined), for which the survival was 83% (inactive).

Consider `CC(C)(C)OC(=O)N1CCC(c2c(C(=O)NCCN3CCOCC3)cnn2-c2ccc(F)cc2)CC1`, for which the survival is 73% (inactive). With `COc1ccccc1NC(=O)CSc1nc(-c2ccc(C)cc2)nc2c1Cc1c(CO)cnc(C)c1O2`, the survival was 49% (active).

Regarding `Cc1nc(N2CCOCC2)c2c(C(=O)N(C)Cc3ccccc3)c(C)oc2n1`, the survival is 118% (inactive). As for `O=c1[nH]c2sc3c(c2c(=O)n1-c1ccccc1)CCCC3`, the survival was 70% (inactive). For the compound `CCn1c(=O)c2cc(C(=O)NCCc3cc(OC)ccc3OC)sc2c2ccccc21`, the survival is 34% (active). To `CCN(CC)CCNC(=O)c1ccc(CSc2nc3ccncc3n2Cc2cccc(F)c2)cc1` belongs 92% (inactive). To `Cc1ccc(-c2nc3ccccn3c2Nc2ccc3c(c2)OCO3)cc1` belongs 73% (inactive); to `COC(=O)C1=NNC2(c3ccc(C)cc3)C(=O)N(c3ccc(C)cc3)C(=O)C12` (centres undefined), 107% (inactive).

On to `Cc1ccc(NC(=O)c2sc3nc4c(cc3c2N)CN(Cc2ccccc2)CC4)cc1`, for which the survival was 110% (inactive). In the case of `O=C(/C=C/c1ccccc1)Nc1cc(-c2nc3ccccc3o2)ccc1Cl`, the survival was 59% (inactive). `CCN(CC)S(=O)(=O)c1ccc2c(c1)N(CC(=O)Nc1cccc(C(C)=O)c1)C(=O)CO2`: the survival is 84% (inactive). To `CN(C)c1ccc(CNC(=O)CN2C(=O)CSc3ccc(S(=O)(=O)N4CCCC4)cc32)cc1` belongs 80% (inactive); to `CCOc1ccc(S(=O)(=O)Nc2nc3ccccc3nc2Nc2ccc(OC)cc2)cc1`, 68% (inactive).

`CCN(CC)N=Nc1ccc(S(=O)(=O)N=C(C)O)cc1`: the survival is 87% (inactive). As for `Cc1ccccc1OCCSc1nc(C)c(Cc2ccccc2)c(=O)[nH]1`, the survival is 97% (inactive). Turning to `Cc1ccc(CSc2nc3cc(C(=O)NC4CCCC4)ccc3c(=O)n2Cc2ccccc2)cc1`, the survival is 57% (inactive). Regarding `Cc1ccc2oc(-c3cccc(NC(=O)Cc4ccc(Cl)cc4)c3)nc2c1`, the survival is 72% (inactive).

As for `N#CCN(CC#N)C(=O)Cc1cccs1`, the survival is 102% (inactive). `Cc1ccc(NC(=O)c2cc3c(=O)[nH]c4ccccc4c3n2C)cc1F`: the survival was 83% (inactive).

`C=CCSc1nnc(-c2ccccc2)n1-c1ccccc1`: the survival was 103% (inactive). As for `O=C(CCn1c(=O)c2sccc2n(Cc2ccc(F)cc2)c1=O)NCc1ccc2c(c1)OCO2`, the survival was 89% (inactive). In the case of `O=C(COCc1cc(-c2cccs2)on1)NCc1ccc(Cl)cc1`, the survival was 64% (inactive). Take `CCOC(=O)c1[nH]c(Cc2[nH]c(C(=O)OCC)c(C)c2CC(=O)OC)c(CCC(=O)OC)c1C`: the survival was 70% (inactive). Consider `O=C(Nc1c(C(=O)Nc2cccc(F)c2)oc2ccccc12)c1cc2ccccc2o1`, for which the survival is 35% (active). To `CCOC(=O)c1c(C)oc2c1c(O)c(N=O)c1ccccc12` belongs 18% (active); to `Cc1ccc(C(=O)Nc2c(C(=O)Nc3ccc(C)c(C)c3)sc3nc(C)cc(C)c23)cc1`, 54% (inactive). On to `CC(=O)Nc1cccc(NC(=O)C2CCCN2C(=O)Nc2ccccc2Cl)c1` (centres undefined), for which the survival is 113% (inactive).

For the compound `CCOC(=O)c1cc(S(=O)(=O)Nc2ccc(OC)c(Cl)c2)[nH]n1`, the survival was -4% (active). To `O=C(c1cc(-c2ccc(O)cc2)on1)N1CCN(c2ccccc2)CC1` belongs 96% (inactive); to `COCCNC(=O)CCn1c(=O)[nH]c2cc(OC)c(OC)cc2c1=O`, 90% (inactive).

(Values after PubChem BioAssay AID463173 (ICCB-Longwood Screening Facility, Harvard Medical School, 2010).)
